Source: article PMC7862700, “An all-to-all approach to the identification of sequence-specific readers for epigenetic DNA modifications on cytosine”

Columns and labels:
Assay in all cases: DAPPL (digital affinity profiling via proximity ligation, sequencing); 10 mM Tris-HCl pH 7.5, 50 mM NaCl, 1 mM DTT, 4% glycerol, room temperature, 30 min; GST-TFs on glutathione beads, 16-mer random dsDNA library, 0.1% formaldehyde crosslink after washing; high values mean tight binding
Settings in all cases: protein: recombinant; tags: N-terminal GST; dsDNA, one strand shown
FLI1 = target: T1, FLI1 (Homo sapiens, UniProt Q01543 1-452)
T1 sequence: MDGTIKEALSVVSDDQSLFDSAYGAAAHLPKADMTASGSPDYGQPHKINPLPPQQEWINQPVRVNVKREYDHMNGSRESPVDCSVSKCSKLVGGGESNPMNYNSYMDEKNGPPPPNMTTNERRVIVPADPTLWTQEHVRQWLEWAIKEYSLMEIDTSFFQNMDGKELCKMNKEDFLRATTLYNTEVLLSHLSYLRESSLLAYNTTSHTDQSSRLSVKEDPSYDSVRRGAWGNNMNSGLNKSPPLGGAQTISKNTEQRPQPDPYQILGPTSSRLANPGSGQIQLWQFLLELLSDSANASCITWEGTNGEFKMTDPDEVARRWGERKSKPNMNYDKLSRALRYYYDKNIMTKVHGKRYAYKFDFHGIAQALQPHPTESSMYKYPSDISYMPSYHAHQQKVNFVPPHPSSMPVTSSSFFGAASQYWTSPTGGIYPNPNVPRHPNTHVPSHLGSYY
Outline: (§1)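 After expression in yeast as GST fusions, human transcription factors were bound to glutathione beads, DNA-barcoded and mixed with a tag-only sample. The pools were incubated with 200 nmole of a 16-mer random double-stranded DNA library in Tris/NaCl/DTT/glycerol buffer (30 min, room temperature), washed and crosslinked with 0.1% formaldehyde. Proximity ligation with BsaI/T4 ligase ran for 1 h at 37 °C, before PCR amplification and sequencing on an Illumina NextSeq500. Binding signal is a hexamer's read frequency for a factor divided by its frequency for the tag-only sample.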

ELK1 = target: T2, ELK1 (Homo sapiens, UniProt P19419 1-428)
T2 sequence: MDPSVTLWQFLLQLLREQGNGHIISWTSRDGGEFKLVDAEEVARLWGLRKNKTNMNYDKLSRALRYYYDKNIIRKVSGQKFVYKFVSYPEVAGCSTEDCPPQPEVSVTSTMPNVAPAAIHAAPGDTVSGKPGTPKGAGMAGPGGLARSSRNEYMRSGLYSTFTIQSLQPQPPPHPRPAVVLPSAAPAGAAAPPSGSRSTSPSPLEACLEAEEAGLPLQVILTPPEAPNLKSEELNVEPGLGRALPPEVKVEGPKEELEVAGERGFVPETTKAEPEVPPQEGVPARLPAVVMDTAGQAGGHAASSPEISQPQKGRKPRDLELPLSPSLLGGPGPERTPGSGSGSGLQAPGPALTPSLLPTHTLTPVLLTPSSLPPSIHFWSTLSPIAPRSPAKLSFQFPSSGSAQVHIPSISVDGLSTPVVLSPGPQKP
Outline: as §1

GABPA = target: T3, GABPA (Homo sapiens, UniProt Q06546 1-454)
T3 sequence: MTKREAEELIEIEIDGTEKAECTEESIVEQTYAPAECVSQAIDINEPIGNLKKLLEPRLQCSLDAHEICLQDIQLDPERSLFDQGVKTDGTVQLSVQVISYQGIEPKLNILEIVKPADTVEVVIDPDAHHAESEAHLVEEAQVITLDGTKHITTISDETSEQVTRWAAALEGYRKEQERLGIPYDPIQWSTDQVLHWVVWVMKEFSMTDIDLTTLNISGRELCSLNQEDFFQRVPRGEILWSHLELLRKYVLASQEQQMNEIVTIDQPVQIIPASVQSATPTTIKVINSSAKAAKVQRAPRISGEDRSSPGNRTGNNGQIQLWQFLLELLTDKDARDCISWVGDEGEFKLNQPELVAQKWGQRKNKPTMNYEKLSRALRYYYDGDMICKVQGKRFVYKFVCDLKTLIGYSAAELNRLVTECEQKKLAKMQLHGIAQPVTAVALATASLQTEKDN
Outline: as §1

ERG = target: T4, ERG (Homo sapiens, UniProt P11308 1-479)
T4 sequence: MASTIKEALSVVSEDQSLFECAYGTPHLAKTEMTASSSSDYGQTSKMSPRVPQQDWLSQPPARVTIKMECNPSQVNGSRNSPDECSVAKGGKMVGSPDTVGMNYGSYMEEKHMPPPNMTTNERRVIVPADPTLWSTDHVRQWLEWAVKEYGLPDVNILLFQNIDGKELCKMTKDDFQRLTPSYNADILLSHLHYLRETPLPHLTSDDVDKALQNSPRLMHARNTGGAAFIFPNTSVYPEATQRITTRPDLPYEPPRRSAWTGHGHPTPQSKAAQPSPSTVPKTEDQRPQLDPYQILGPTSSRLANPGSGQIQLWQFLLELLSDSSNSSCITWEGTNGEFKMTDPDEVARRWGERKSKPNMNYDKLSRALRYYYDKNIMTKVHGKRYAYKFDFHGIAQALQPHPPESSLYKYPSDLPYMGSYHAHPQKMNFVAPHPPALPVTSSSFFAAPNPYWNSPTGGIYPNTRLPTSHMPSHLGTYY
Outline: as §1

ELF1 = ELF1 (Homo sapiens, UniProt P32519 1-619)
Outline: as §1

EHF = target: T5, EHF (Homo sapiens, UniProt Q9NZC4 1-300)
T5 sequence: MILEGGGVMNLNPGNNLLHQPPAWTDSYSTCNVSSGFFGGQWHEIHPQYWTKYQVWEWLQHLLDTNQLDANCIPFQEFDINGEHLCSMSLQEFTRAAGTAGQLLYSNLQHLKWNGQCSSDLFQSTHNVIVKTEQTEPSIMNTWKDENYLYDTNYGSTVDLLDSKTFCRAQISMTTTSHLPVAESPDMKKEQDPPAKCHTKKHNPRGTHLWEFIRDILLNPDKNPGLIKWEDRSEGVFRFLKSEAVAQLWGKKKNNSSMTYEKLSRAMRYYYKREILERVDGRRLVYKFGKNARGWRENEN
Outline: as §1

SPI1 = SPI1 (Homo sapiens, UniProt P17947 1-270)
Outline: as §1

SPIB = SPIB (Homo sapiens, UniProt Q01892 1-262)
Outline: as §1

ELK3 = target: T6, ELK3 (Homo sapiens, UniProt P41970 1-407)
T6 sequence: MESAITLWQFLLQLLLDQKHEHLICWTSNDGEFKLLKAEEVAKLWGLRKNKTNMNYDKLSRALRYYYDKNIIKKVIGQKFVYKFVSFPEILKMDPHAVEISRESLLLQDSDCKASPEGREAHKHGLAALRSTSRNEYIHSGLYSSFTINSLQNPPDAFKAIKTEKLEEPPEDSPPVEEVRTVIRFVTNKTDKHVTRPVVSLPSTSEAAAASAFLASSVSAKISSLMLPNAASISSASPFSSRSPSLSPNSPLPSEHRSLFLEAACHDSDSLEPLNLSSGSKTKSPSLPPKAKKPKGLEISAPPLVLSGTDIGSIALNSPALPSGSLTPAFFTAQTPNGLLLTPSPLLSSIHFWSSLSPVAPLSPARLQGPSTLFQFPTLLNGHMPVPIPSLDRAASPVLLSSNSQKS
Outline: as §1

FEV = target: T7, FEV (Homo sapiens, UniProt Q99581 1-238)
T7 sequence: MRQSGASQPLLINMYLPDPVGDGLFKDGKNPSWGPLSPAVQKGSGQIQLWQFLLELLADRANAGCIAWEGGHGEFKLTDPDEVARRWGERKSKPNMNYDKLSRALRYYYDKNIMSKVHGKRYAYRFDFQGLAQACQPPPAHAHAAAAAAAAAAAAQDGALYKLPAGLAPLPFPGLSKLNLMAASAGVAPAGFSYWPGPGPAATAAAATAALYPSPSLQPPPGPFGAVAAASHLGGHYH
Outline: as §1

ETV5 = ETV5 (Homo sapiens, UniProt P41161 1-510)
Outline: as §1

SPIC = target: T8, SPIC (Homo sapiens, UniProt Q8N5J4 1-248)
T8 sequence: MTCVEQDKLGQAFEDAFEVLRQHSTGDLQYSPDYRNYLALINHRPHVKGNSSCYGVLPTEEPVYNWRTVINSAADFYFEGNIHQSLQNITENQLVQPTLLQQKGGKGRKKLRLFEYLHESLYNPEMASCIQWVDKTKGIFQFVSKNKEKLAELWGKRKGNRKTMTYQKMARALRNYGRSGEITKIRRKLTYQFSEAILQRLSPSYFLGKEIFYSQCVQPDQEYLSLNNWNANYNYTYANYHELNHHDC
Outline: as §1

ELF4 = ELF4 (Homo sapiens, UniProt Q99607 1-663)
Outline: as §1

ELK4 = target: T9, ELK4 (Homo sapiens, UniProt P28324-2 1-405)
T9 sequence: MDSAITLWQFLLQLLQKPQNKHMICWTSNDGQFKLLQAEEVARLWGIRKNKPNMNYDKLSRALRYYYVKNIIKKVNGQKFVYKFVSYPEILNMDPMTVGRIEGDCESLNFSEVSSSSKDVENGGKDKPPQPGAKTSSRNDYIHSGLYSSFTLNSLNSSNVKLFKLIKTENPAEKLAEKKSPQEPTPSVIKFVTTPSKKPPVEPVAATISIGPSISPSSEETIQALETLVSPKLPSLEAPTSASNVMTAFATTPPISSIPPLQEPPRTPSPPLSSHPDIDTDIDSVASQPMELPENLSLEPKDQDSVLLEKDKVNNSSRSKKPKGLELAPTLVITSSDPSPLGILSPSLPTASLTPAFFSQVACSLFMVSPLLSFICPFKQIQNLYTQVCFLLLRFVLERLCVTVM
Outline: as §1

ETV2 = target: T10, ETV2 (Homo sapiens, UniProt O00321 1-342)
T10 sequence: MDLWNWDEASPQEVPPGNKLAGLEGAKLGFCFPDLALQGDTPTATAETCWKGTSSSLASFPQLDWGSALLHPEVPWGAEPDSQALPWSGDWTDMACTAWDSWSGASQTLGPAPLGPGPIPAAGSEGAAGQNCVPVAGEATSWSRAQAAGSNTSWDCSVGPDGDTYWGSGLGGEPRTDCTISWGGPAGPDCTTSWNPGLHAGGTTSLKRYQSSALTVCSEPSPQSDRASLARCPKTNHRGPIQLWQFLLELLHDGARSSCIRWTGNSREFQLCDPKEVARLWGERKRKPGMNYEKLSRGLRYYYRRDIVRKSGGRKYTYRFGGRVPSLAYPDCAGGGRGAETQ
Outline: as §1

ELF3 = target: T11, ELF3 (Homo sapiens, UniProt P78545 1-371)
T11 sequence: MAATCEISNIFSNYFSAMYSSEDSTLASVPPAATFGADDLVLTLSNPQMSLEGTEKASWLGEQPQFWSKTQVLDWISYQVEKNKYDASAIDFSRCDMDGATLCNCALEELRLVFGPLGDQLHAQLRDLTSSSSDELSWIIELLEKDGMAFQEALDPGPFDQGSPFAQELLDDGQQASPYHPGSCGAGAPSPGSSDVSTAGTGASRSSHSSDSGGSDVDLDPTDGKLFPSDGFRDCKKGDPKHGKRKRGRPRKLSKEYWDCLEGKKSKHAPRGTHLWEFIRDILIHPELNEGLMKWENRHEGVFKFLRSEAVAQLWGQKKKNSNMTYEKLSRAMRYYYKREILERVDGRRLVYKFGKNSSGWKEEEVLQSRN
Outline: as §1

ETV1 = ETV1 (Homo sapiens, UniProt P50549 1-477)
Outline: as §1

Sequence of ELF1 (P32519 whole entry): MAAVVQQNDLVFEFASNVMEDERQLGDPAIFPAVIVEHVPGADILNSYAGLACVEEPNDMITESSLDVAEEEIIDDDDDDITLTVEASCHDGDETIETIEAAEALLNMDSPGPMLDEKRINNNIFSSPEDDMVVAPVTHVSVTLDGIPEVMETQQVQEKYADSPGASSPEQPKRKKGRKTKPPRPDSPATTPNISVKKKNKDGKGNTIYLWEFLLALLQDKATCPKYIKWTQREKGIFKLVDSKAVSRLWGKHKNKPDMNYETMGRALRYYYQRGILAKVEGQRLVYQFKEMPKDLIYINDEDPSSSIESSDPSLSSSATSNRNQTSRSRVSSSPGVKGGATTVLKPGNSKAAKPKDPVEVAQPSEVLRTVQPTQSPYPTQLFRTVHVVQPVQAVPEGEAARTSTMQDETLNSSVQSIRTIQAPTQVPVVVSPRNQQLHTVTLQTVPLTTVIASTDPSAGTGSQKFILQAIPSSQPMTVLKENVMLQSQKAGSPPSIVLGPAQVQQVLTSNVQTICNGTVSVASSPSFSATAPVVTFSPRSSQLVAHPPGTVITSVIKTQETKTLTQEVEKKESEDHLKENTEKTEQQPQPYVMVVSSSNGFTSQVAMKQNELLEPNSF
Sequence of ETV5 (P41161 whole entry): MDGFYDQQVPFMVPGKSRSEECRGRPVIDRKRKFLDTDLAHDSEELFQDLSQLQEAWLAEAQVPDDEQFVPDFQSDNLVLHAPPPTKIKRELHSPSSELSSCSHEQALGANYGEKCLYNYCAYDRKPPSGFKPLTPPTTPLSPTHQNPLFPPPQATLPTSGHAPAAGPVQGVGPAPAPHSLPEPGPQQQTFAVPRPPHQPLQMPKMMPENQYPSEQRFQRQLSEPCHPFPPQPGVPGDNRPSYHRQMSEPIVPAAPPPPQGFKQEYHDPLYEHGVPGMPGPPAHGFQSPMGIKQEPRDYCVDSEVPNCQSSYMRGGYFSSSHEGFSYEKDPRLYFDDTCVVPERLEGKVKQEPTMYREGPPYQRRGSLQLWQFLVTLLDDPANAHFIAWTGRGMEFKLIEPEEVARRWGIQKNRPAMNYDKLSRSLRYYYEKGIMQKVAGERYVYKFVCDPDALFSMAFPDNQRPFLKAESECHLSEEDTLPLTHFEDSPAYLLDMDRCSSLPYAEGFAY
Sequence of ETV1 (P50549 whole entry): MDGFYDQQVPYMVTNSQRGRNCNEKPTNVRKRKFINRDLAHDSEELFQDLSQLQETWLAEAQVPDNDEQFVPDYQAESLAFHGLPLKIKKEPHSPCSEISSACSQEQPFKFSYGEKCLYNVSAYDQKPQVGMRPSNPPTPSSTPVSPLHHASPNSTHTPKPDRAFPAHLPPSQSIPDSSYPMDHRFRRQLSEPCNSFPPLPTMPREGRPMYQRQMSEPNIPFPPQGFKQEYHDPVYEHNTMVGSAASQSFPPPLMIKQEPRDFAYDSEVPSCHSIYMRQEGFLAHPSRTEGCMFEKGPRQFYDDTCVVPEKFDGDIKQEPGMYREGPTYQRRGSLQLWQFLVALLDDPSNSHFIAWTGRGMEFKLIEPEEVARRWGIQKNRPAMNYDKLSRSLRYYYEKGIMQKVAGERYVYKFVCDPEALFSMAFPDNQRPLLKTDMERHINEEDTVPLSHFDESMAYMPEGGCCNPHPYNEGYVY
Sequence of ELF4 (Q99607 whole entry): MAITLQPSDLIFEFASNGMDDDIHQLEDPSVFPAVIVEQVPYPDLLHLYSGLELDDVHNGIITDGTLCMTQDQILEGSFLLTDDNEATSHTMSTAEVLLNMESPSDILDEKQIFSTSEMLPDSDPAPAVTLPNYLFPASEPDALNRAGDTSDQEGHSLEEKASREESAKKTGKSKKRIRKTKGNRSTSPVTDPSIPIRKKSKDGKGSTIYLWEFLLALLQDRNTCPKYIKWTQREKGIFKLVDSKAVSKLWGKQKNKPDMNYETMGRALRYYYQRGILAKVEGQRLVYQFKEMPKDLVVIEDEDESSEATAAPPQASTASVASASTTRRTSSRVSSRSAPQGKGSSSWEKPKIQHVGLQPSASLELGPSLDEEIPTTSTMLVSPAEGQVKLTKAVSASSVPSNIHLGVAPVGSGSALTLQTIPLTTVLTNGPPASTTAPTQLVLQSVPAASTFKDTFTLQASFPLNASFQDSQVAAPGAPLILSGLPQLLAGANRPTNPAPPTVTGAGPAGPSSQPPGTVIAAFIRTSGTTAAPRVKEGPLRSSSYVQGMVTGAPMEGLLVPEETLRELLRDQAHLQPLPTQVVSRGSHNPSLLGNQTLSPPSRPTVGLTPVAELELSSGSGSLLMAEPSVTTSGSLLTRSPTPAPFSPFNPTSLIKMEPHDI
Sequence of SPIB (Q01892 whole entry): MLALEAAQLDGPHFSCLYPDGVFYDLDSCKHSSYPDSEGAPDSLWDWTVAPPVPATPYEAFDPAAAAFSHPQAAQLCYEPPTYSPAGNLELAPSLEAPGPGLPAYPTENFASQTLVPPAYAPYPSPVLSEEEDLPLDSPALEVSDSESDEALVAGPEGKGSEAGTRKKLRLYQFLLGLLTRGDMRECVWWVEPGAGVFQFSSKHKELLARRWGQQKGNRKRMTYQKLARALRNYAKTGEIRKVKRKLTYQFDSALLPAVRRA

Sequence	binding signal (FLI1)	binding signal (ELK1)	binding signal (GABPA)	binding signal (ERG)	binding signal (ELF1)	binding signal (EHF)	binding signal (SPI1)	binding signal (SPIB)	binding signal (ELK3)	binding signal (FEV)	binding signal (ETV5)	binding signal (SPIC)	binding signal (ELF4)	binding signal (ELK4)	binding signal (ETV2)	binding signal (ELF3)	binding signal (ETV1)
GTTTTG	1.19 fold enrichment (6-mer frequency, TF over GST control)	1.17 fold enrichment (6-mer frequency, TF over GST control)	1.2 fold enrichment (6-mer frequency, TF over GST control)	1.25 fold enrichment (6-mer frequency, TF over GST control)	1.23 fold enrichment (6-mer frequency, TF over GST control)	1.15 fold enrichment (6-mer frequency, TF over GST control)	1.2 fold enrichment (6-mer frequency, TF over GST control)	1.23 fold enrichment (6-mer frequency, TF over GST control)	1.11 fold enrichment (6-mer frequency, TF over GST control)	1.16 fold enrichment (6-mer frequency, TF over GST control)	1.28 fold enrichment (6-mer frequency, TF over GST control)	1.34 fold enrichment (6-mer frequency, TF over GST control)	1.18 fold enrichment (6-mer frequency, TF over GST control)	1.22 fold enrichment (6-mer frequency, TF over GST control)	1.26 fold enrichment (6-mer frequency, TF over GST control)	1.03 fold enrichment (6-mer frequency, TF over GST control)	1.25 fold enrichment (6-mer frequency, TF over GST control)
TGTCCC	1.27 fold enrichment (6-mer frequency, TF over GST control)	1.35 fold enrichment (6-mer frequency, TF over GST control)	1.33 fold enrichment (6-mer frequency, TF over GST control)	1.38 fold enrichment (6-mer frequency, TF over GST control)	1.28 fold enrichment (6-mer frequency, TF over GST control)	1.32 fold enrichment (6-mer frequency, TF over GST control)	1.22 fold enrichment (6-mer frequency, TF over GST control)	1.36 fold enrichment (6-mer frequency, TF over GST control)	1.47 fold enrichment (6-mer frequency, TF over GST control)	1.39 fold enrichment (6-mer frequency, TF over GST control)	1.35 fold enrichment (6-mer frequency, TF over GST control)	1.26 fold enrichment (6-mer frequency, TF over GST control)	1.29 fold enrichment (6-mer frequency, TF over GST control)	1.4 fold enrichment (6-mer frequency, TF over GST control)	1.44 fold enrichment (6-mer frequency, TF over GST control)	1.65 fold enrichment (6-mer frequency, TF over GST control)	1.31 fold enrichment (6-mer frequency, TF over GST control)
